In PubChem BioAssay (Tox21):
Records with an inconclusive call do not appear. Entries that show only a call come without a potency. Activity calls are given as the source filed them. Calls follow the shape of the dose curve; as a rule, active = well fitted curve in the direction sought with a large enough effect in the repeat runs; inconclusive = weak or mixed curves; inactive = no such curve, though single readings can be large; an effect the other way counts as inactive or inconclusive.

System: not listed separately
Assay: qHTS assay to identify aromatase inhibitors - cell viability counter screen (AID 743084);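 also: cells stimulated with testosterone during compound exposure; nearly all actives have a fitted effect of over 55% in size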
Conditions: MCF-7 aro ERE viability, CellTiter-Fluor, 24 h; series mostly up to 70.3 µM

| SMILES | Potency |
| --- | --- |
| CCOC(=O)[C@]1(c2ccccc2)Oc2ccccc2[C@@H]1N | inactive |
| Clc1ccc(C2(Cn3cncn3)CC(Br)CO2)c(Cl)c1 (stereo not drawn) | inactive |
| N#Cc1cc(I)c(O)c(I)c1 | inactive |
| CCCC(Cn1cncn1)c1ccc(Cl)cc1Cl (stereo not drawn) | inactive |
| COc1ccc(-c2ccccc2)cc1NNC(=O)OC(C)C | inactive |

Target: Aryl hydrocarbon receptor (Homo sapiens) (UniProt P35869)
Assay: qHTS assay to identify small molecule that activate the aryl hydrocarbon receptor (AhR) signaling pathway (AID 743085);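 also: HG2L7.5c1 human HepG2 liver cells with stably integrated DRE-driven firefly reporter; nearly all actives have a fitted effect of over 15% in size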
Conditions: HepG2 AhR-luc (HG2L7.5c1), luciferase, 24 h; series mostly up to 70.3 µM
In short: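 Compounds were tested in HepG2 hepatocellular carcinoma cells harbouring a stably integrated luciferase gene under control of 20 DREs. Increased reporter signal after 24 h treatment at 37C was taken as AhR activation.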

Chain of Aryl hydrocarbon receptor (Homo sapiens) (P35869 whole entry, looked up): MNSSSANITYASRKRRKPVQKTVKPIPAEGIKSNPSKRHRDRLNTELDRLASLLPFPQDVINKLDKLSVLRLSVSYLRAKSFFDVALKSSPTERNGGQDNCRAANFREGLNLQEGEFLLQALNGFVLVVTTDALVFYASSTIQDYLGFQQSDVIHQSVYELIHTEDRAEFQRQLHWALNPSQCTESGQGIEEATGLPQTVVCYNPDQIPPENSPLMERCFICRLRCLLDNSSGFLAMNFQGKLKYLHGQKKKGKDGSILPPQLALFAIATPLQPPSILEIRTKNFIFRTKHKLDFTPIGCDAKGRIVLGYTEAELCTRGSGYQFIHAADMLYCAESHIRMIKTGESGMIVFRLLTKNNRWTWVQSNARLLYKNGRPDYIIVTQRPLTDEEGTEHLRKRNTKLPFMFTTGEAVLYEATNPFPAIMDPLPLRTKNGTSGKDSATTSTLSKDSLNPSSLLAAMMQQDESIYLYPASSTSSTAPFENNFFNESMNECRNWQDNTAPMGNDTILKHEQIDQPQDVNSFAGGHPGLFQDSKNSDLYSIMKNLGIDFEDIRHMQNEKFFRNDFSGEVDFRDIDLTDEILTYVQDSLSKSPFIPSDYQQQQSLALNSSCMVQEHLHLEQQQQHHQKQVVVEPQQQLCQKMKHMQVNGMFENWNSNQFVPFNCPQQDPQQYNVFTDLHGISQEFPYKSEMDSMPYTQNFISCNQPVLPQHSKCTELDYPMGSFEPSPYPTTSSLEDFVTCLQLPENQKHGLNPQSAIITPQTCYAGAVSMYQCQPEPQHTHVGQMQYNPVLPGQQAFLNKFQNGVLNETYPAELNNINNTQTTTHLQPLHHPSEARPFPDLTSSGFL

| SMILES | Potency |
| --- | --- |
| Clc1cc(C(Cl)(Cl)Cl)cnc1Cl | inactive |
| C=C(C#N)CCC#N | inactive |
| C[C@@H]1CC[C@H]2[C@@H](C)C(=O)O[C@@H]3O[C@@]4(C)CC[C@@H]1[C@]32OO4 | inactive |
| CO/N=C(/C(=O)OC)c1ccccc1COc1ccccc1C | inactive |
| Cl/C=C\C[N+]12CN3CN(CN(C3)C1)C2 | inactive |
| O=S(=O)(O)C(F)(F)C(F)(F)C(F)(F)C(F)(F)F | inactive |
| CC1CC(CC2CCC(N)C(C)C2)CCC1N (stereo not drawn) | inactive |
| O=S1OC[C@@H]2[C@H](CO1)[C@]1(Cl)C(Cl)=C(Cl)[C@@]2(Cl)C1(Cl)Cl (stereo partly drawn) | inactive |
| O=C(N[C@H](c1ccccc1)[C@@H]1CN2CCC1CC2)c1c(Cl)ccc(C(F)(F)F)c1Cl | inactive |
| CO[C@@H]1[C@H](OC(=O)NC(=O)CCl)CC[C@]2(CO2)[C@H]1[C@@]1(C)O[C@@H]1CC=C(C)C | inactive |
| CCC(C)(NC(=O)c1cc(Cl)c(C)c(Cl)c1)C(=O)CCl (stereo not drawn) | inactive |

System: not listed separately
Assay: qHTS assay to identify small molecule that activate the aryl hydrocarbon receptor (AhR) signaling pathway - cell viability counter screen (AID 743086); also: nearly all actives have a fitted effect of over 45% in size; also: potency is read from the fitted curve at half-maximal effect
Conditions: HepG2-AhR-luc viability, CellTiter-Fluor, 24 h; series mostly up to 70.3 µM
In short: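 HepG2-AhR-luc (HG2L7.5c1) cells, 4000/well, treated 24 h at 37 C with compound; viability measured as CellTiter-Fluor fluorescence after 30 min in the same wells as the luciferase read.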

| SMILES | Potency |
| --- | --- |
| CCn1cc[n+](C)c1 | inactive |
| NCCCNCCCN | inactive |
| CCOC(=O)[C@]1(c2ccccc2)Oc2ccccc2[C@@H]1N | inactive |
| CN1C[C@H](CNC(=O)OCc2ccccc2)C[C@@H]2c3cccc4c3c(cn4C)C[C@H]21 | 29.8 µM (active) |
| COC1=CC(=O)O[C@@H](CCc2ccccc2)C1 | inactive |
| C=CC(=O)OCC(C)O (stereo not drawn) | inactive |
| C=CC(=O)NCNC(=O)C=C | inactive |
| Clc1cc(C(Cl)(Cl)Cl)cnc1Cl | inactive |
| CC(=O)c1cc2c(cc1C)C(C)(C)C(C)CC2(C)C (stereo not drawn) | inactive |
| C=C(C#N)CCC#N | inactive |
| C=CC(=O)OCCCCO | inactive |
| N#Cc1cc(I)c(O)c(I)c1 | inactive |
| COP(=S)(OC)Oc1ccc([N+](=O)[O-])cc1Cl | 61.1 µM (active) |
| CO/N=C(/C(=O)OC)c1ccccc1COc1ccccc1C | inactive |
| Cl/C=C\C[N+]12CN3CN(CN(C3)C1)C2 | inactive |
| CC(C)O.CC(C)O.OCCN(CCO)CCO.OCCN(CCO)CCO.[Ti] | inactive |
| CCCC(Cn1cncn1)c1ccc(Cl)cc1Cl (stereo not drawn) | inactive |
| O=S1OC[C@@H]2[C@H](CO1)[C@]1(Cl)C(Cl)=C(Cl)[C@@]2(Cl)C1(Cl)Cl (stereo partly drawn) | inactive |
| O=C(O)C(F)(F)C(F)(F)C(F)(F)C(F)(F)C(F)(F)C(F)(F)C(F)(F)C(F)(F)C(F)(F)F | inactive |
| O=C(N[C@H](c1ccccc1)[C@@H]1CN2CCC1CC2)c1c(Cl)ccc(C(F)(F)F)c1Cl | 39.2 µM (active) |
| Cc1ccc(-c2c(Cl)nc(C#N)n2S(=O)(=O)N(C)C)cc1 | inactive |
| CO[C@@H]1[C@H](OC(=O)NC(=O)CCl)CC[C@]2(CO2)[C@H]1[C@@]1(C)O[C@@H]1CC=C(C)C | inactive |
